High-throughput results deposited in PubChem BioAssay by several laboratories.
In the library only some 4% were active in any assay of this set; here they are far more common.
CSC inhib: blocks cancer stem cells. cancer stem cell-like cells viability, luminescence. inhibition, % at 7.5 µM. hit rate 1.1% among 300,000. AID 2717; in the data active = inhibition above about 75%; tested in HMLE shEcad cells
Gli-Sufu antag: Gli-Sufu pathway antagonism. Sufu-KO-LIGHT fibroblasts, Gli luciferase reporter luminescence. inhibition, % at 5 µM. hit rate 0.74% among 340,000;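 active = inhibition above about 55%, limit read from the data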;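 also: 0% = DMSO-treated cells and 100% = wells with medium but no cells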
Shn3 3UTR inh: Schnurri-3 reporter inhibition in Clone20 osteoblasts. Clone20 osteoblast Shn3 3'UTR firefly luciferase, 24 h. inhibition, % at 12.5 µM. hit rate 0.52% among 360,000. AID 588674;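 active = mean inhibition of at least 75% with every replicate also reaching 75%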;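 also: 0% = median of neutral control wells and 100% = pilot-screen positive control compound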
Beta cell apopt: beta cell apoptosis inhibition; hit rate 0.8% among 300,000; INS-1E cytokine-induced death, ATP luminescence, 48 h; percent of positive-control rescue, neutral wells zero; protection from apoptosis, % (test concentration not listed);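 active = Every replicate reaches about 75%, or at least half do and their mean reaches it too, limit read from the data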;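 also: 0% = cytokine-treated negative control wells and 100% = positive control rescue; higher means more ATP so stronger rescue from cytokine killing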
PAX8 inh HTS: PAX8 transcriptional activity inhibition | RMG-I TPO-luciferase reporter, SteadyGlo, 24 h | inhibition, % at 12.6 µM | hit rate 1.2% among 360,000;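 active = mean replicate inhibition at least 60% with every replicate also reaching 60%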;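 also: luciferase light reporting Pax8 driven TPO promoter activity; plate controls were median of neutral control wells for no effect and mitoxantrone controls for full effect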
Mdm2-MdmX inh: inhibitors of human Mdm2/MdmX interaction; hit rate 3% among 330,000; O15151+Q00987; inhibition, % at 8 µM; AID 485346; SaOS-2 split-luciferase Mdm2/MdmX complementation, luminescence;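 active = inhibition of at least 50% at 8 µM in the primary screen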
Target sequence (O15151 whole entry, looked up): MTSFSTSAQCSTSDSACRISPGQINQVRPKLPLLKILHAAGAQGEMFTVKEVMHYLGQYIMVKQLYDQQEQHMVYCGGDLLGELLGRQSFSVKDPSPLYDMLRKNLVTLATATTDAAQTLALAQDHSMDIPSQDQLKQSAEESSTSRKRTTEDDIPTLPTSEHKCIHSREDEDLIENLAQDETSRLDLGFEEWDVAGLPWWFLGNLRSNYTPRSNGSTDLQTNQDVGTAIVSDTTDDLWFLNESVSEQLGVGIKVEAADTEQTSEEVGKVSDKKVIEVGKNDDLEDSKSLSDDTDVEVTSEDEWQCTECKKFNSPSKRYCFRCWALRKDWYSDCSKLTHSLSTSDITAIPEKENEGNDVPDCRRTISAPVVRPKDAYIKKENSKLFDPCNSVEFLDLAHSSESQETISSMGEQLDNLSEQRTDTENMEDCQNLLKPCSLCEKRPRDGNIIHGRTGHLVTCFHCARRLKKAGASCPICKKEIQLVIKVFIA
Target sequence (Q00987 whole entry, looked up): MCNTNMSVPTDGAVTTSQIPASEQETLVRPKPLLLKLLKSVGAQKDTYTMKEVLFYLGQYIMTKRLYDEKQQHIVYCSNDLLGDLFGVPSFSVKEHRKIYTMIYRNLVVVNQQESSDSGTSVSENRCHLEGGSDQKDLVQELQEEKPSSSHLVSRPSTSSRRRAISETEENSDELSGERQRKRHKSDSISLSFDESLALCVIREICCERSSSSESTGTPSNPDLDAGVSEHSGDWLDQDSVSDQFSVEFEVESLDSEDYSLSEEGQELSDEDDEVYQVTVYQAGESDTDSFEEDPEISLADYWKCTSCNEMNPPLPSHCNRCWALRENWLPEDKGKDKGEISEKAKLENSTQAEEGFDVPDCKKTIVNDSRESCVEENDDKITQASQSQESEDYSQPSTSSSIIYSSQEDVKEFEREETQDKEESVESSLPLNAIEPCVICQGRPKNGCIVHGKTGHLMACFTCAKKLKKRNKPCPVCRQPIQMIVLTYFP
The depositor's hits bear a star; nt = no result shown.

SMILES | CSC inhib | Gli-Sufu antag | Shn3 3UTR inh | Beta cell apopt | PAX8 inh HTS | Mdm2-MdmX inh
C[C@H]1CCCCO[C@H](CN(C)S(=O)(=O)c2ccc(F)cc2)[C@@H](C)CN([C@@H](C)CO)C(=O)c2cc(NC(=O)Nc3ccc(C(F)(F)F)cc3)ccc2O1 | nt | nt | nt | nt | 58.6 | nt
CCCCCCn1ccc(=N)cc1 | 12.5 | 5.2 | 86.4* | 120.3* | nt | 34.7
CCCNC(=O)c1onc(CSc2ccc(Cl)cc2)c1C(=O)NCCC(C)C | 93.1* | 29.0 | -20.2 | 3.7 | -3.3 | 10.8
Cc1ccc(-n2nnnc2SCn2nnc3ccccc3c2=O)cc1 | 6.8 | -4.6 | -9.2 | -3.3 | nt | -67.0
CC(=O)Oc1ccc2c(=O)c(-c3nc4ccccc4s3)coc2c1 | 84.3* | -59.8 | -29.2 | -1.0 | -85.2 | -83.6
COCC1CCN(C(=O)c2cc(COc3ccc4ncccc4c3)on2)CC1 | 2.9 | 27.4 | 85.6* | 37.0 | 1.5 | 3.6
C[C@@H]1CN([C@H](C)CO)C(=O)c2cc(NS(=O)(=O)c3ccc(Cl)cc3)ccc2O[C@@H](C)CCCCO[C@@H]1CN(C)S(=O)(=O)c1ccc(Cl)cc1 | nt | nt | nt | nt | 42.9 | nt
COc1ccc(O)c(-c2cc(-c3cccc(Br)c3)n[nH]2)c1 | -18.4 | 11.0 | -36.7 | 22.8 | nt | -65.3
O=C(C[C@@H]1C[C@@H]2c3cc(NC(=O)Cc4ccncc4)ccc3O[C@@H]2[C@H](CO)O1)NCc1ccc(-c2ccccc2)cc1 | nt | nt | nt | nt | 102.1* | nt
COc1ccc(O)c(C(c2c(C)[nH][nH]c2=O)c2c(C)[nH][nH]c2=O)c1 | -18.2 | 17.0 | 23.3 | -5.7 | 96.7* | 0.8
C=C1C[C@H]2[C@@H]3C=C(C)C4=CC(=O)CC[C@]4(C)[C@H]3CC[C@]2(C)[C@@]1(OC(C)=O)C(C)=O | 6.0 | 10.5 | -18.1 | 5.2 | -11.9 | 4.8
C[C@H]1CN([C@@H](C)CO)C(=O)Cc2cc(NC(=O)c3ccncc3)ccc2O[C@H]1CN(C)C(=O)Nc1cccc2ccccc12 | nt | nt | nt | nt | 9.3 | nt
CC12CCC(C(=O)N/N=C/c3ccc(O)cc3O)(OC1=O)C2(C)C (stereo not drawn) | nt | 5.9 | 88.6* | nt | 23.0 | 37.8
c1ccc(CN2CCN(C3CCCSc4ccccc43)CC2)cc1 (stereo not drawn) | 29.5 | 13.4 | 11.0 | -1.4 | 14.1 | 3.9
COc1ccc(NC(=O)Nc2ccc3c(c2)C(=O)N([C@@H](C)CO)C[C@@H](C)[C@@H](CN(C)Cc2ccccc2)O3)cc1 | nt | nt | nt | nt | 23.4 | nt
c1ccc(-c2cc(-c3ccncc3)nc3ccc4ccccc4c23)cc1 | 102.4* | 10.3 | 3.9 | 0.1 | 35.1 | 25.5
COc1ccc(C)cc1NC(=O)C1CCCN(S(=O)(=O)c2cccc3nonc23)C1 (stereo not drawn) | -9.7 | 1.1 | 2.7 | 3.5 | 141.0* | -10.2
Cc1ccc(S(=O)(=O)N(C)C[C@@H]2Oc3ccc(NC(=O)Nc4ccc(C(F)(F)F)cc4)cc3CC(=O)N([C@@H](C)CO)C[C@@H]2C)cc1 | nt | nt | nt | nt | 81.1* | nt
COc1ccc(C2CC(c3ccc4ccccc4c3OC(C)=O)=NN2C(C)=O)cc1 (stereo not drawn) | 29.8 | 20.3 | -31.1 | 95.6* | -94.0 | -50.8
CCCCCOc1ccc(OC(=O)c2ccncc2)cc1 | 93.2* | 32.7 | -30.6 | 10.9 | nt | 5.2
C[C@@H]1CCCCO[C@@H](CN(C)S(C)(=O)=O)[C@H](C)CN([C@@H](C)CO)C(=O)c2cc(NC(=O)c3ccncc3)ccc2O1 | nt | nt | nt | nt | -6.9 | nt
COc1cc(OC)cc(C2=Cc3ccc(OC)cc3C(CC(C)=O)N2c2ccc(-c3cccs3)cc2)c1 (stereo not drawn) | nt | nt | nt | nt | 53.1 | nt
CCCNC(=O)Nc1ccc2c(c1)OC[C@H](C)N(Cc1ccc(-c3ccccn3)cc1)C[C@@H](C)[C@@H](OC)CN(C)C2=O | nt | nt | nt | nt | 100.1* | nt
C[C@@H]1CN([C@@H](C)CO)C(=O)c2cc(NS(=O)(=O)c3ccc(Cl)cc3)ccc2O[C@@H](C)CCCCO[C@@H]1CN(C)S(=O)(=O)c1ccc(Cl)cc1 | nt | nt | nt | nt | 14.5 | nt
COc1ccc(CNC(=O)Cc2csc(Nc3nc(=S)[nH]c4ccccc34)n2)cc1 | -7.0 | 25.1 | 18.8 | 10.7 | nt | 13.5
CCN(Cc1ccccc1)C(c1cccs1)c1nnnn1C1CCCCC1 (stereo not drawn) | 38.6 | 7.7 | 15.5 | 100.8* | nt | 23.6
CNC[C@@H]1Oc2c(NC(=O)c3cc(C)nn3C)cccc2C(=O)N([C@H](C)CO)C[C@@H]1C | nt | nt | nt | nt | 4.8 | nt
COc1ccc(-c2ccc3c(c2)[C@H]2[C@H](CCN2S(=O)(=O)c2ccc(F)cc2)[C@H](CO)N3C)cc1 | nt | nt | nt | nt | 93.8* | nt
